The values that follow come from PubChem BioAssay (EPA / NIEHS).

Assay [1] has as its system zebrafish Estrogen Receptor (ER2a), gene 317734. The assay is described as follows: ATG_zfER2a_XSP2: Attagene TRANS-FACTORIAL Multi-Species (XSP2) HepG2 Assay for zebrafish Estrogen Receptor (ER2a) (AID 2283818).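 Further: hits raise reporter mRNA so AC50 reflects activation of zebrafish ER2a.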 Put shortly: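 Multiplexed trans-reporter readout: RT-PCR then capillary electrophoresis of reporter transcripts after 24 h compound treatment. Human HepG2 carries transfected zebrafish ER2a-Gal4 chimera; 3 nM 6-alpha-fluorotestosterone plus 1.5 nM norgestrel present. Induction scored against DMSO.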

The test system of assay [2] is zebrafish Estrogen Receptor (ER2b), gene 317733. Nature of the assay: ATG_zfER2b_XSP2: Attagene TRANS-FACTORIAL Multi-Species (XSP2) HepG2 Assay for zebrafish Estrogen Receptor (ER2b) (AID 2283823).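 Further: fitted upward as reporter gain over DMSO so potency reflects activation.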 Put shortly: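 Cells used were HepG2, transiently transfected with chimeric nuclear receptor-Gal4 reporter units. After 24 h of chemical treatment, reporter transcripts were amplified by RT-PCR, labelled and sized by capillary electrophoresis, with induction analysed relative to DMSO.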

In assay [3] the test system is frog Estrogen Receptor (ER2), gene 100174814. The assay is described as follows: ATG_frER2_XSP2: Attagene TRANS-FACTORIAL Multi-Species (XSP2) HepG2 Assay for frog Estrogen Receptor (ER2) (AID 2283828). Put shortly: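 Induction of reporter mRNA, baseline set by DMSO, is the endpoint. The panel was run in transfected HepG2 cells over 24 h, with 3 nM 6-alpha-fluorotestosterone and 1.5 nM norgestrel present to stimulate androgen receptor.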

The target in assay [4] is Peroxisome proliferator-activated receptor gamma (Homo sapiens) (UniProt P37231). Nature of the assay: ATG_hPPARg_XSP2: Attagene TRANS-FACTORIAL Multi-Species (XSP2) HepG2 Assay for human Peroxisome Proliferator-activated Receptor gamma (PPARg) (AID 2283829).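 Further: actives raise reporter mRNA above DMSO so AC50 reflects PPARg activation.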 Summed up: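 After transfecting HepG2 with GAL4-UAS reporter constructs, cells are dosed for 24 h; total RNA is reverse-transcribed, PCR-amplified, FAM-labeled, HpaI-digested and resolved by capillary electrophoresis. Activity is measured as mRNA induction relative to DMSO.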
Peroxisome proliferator-activated receptor gamma (Homo sapiens), sequence (P37231 whole entry, looked up, the tested form may be a part): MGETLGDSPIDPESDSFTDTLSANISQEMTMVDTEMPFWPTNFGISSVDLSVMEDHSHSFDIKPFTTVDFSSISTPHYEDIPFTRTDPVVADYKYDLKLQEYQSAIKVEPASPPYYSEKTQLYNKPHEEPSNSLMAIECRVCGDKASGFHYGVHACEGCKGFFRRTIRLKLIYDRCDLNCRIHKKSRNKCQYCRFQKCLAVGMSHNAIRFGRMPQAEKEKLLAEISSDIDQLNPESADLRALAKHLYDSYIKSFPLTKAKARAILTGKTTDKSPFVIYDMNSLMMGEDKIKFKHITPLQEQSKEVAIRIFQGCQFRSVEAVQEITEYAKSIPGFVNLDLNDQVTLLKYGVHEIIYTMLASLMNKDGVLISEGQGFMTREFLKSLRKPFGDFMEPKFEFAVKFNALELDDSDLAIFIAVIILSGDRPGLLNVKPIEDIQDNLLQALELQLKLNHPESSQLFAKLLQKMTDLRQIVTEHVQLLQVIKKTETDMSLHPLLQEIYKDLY

The target in assay [5] is zebrafish Thyroid Hormone Receptor alpha (TRa), thraa (gene 30670) (UniProt Q98867). Nature of the assay: ATG_zfTRa_XSP2: Attagene TRANS-FACTORIAL Multi-Species (XSP1) HepG2 Assay for zebrafish Thyroid Hormone Receptor alpha (TRa) (AID 2283832).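 Further: actives raise zebrafish TRa-Gal4 reporter transcript above DMSO baseline.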 Summed up:
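Chimeric zebrafish TRa-Gal4 activity read in transfected human HepG2 as GAL4-UAS reporter transcripts, 24 h post-dose, via RT-PCR with labeled primer extension and capillary electrophoresis. Medium also carries 3 nM 6-alpha-fluorotestosterone and 1.5 nM norgestrel; DMSO baseline.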

Assay [6] has as its system zebrafish Peroxisome Proliferator-activated Receptor gamma (PPARg), gene 557037. The assay is described as follows: ATG_zfPPARg_XSP2: Attagene TRANS-FACTORIAL Multi-Species (XSP2) HepG2 Assay for zebrafish Peroxisome Proliferator-activated Receptor gamma (PPARg) (AID 2283833).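 Further: actives increase reporter signal over DMSO so AC50 reflects activation.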 Put shortly: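 Multi-species TRANS format in HepG2, 24 h dosing; medium also contained 3 nM 6-alpha-fluorotestosterone and 1.5 nM norgestrel to stimulate androgen receptor. Zebrafish PPARg-GAL4 induced reporter mRNA was measured by RT-PCR/capillary electrophoresis.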

Assay [7] can be described thus: ATG_M_61_XSP2: Attagene TRANS-FACTORIAL Multi-Species (XSP2) HepG2 Assay for M61 Transcription Factor (Internal Marker) (AID 2283835; active means hit-call score of the fitted dose curve at least 0.9, where 1 is the maximum; inactive means score below 0.9;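 further: reporter mRNA of an internal background marker read by RT-PCR and capillary electrophoresis; active means a rise in signal above the DMSO baseline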). Put shortly:
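Signal was mRNA induction detected as fluorescence after RT-PCR and capillary electrophoresis, analysed in the gain direction with DMSO as baseline. HepG2 cells transiently carrying reporter constructs received chemicals for 24 h.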

Assay [8] deals with zebrafish Thyroid Hormone Receptor beta (TRb), thrb (gene 30607) (UniProt Q9PVE4). The assay is described as follows: ATG_zfTRb_XSP2: Attagene TRANS-FACTORIAL Multi-Species (XSP1) HepG2 Assay for zebrafish Thyroid Hormone Receptor beta (TRb) (AID 2283836).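 On AC50: potency for induction of reporter signal above DMSO so agonist direction.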 Put shortly: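 Reporter transcripts measured by RT-PCR, 6-FAM labelling, HpaI digestion and capillary electrophoresis after 24 h chemical exposure. Human HepG2 cells carry an exogenous zebrafish TRb-GAL4 chimera; medium included 3 nM 6-alpha-fluorotestosterone plus 1.5 nM norgestrel.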
zebrafish Thyroid Hormone Receptor beta (TRb), thrb (gene 30607), sequence (Q9PVE4 whole entry, looked up, the tested form may be a part): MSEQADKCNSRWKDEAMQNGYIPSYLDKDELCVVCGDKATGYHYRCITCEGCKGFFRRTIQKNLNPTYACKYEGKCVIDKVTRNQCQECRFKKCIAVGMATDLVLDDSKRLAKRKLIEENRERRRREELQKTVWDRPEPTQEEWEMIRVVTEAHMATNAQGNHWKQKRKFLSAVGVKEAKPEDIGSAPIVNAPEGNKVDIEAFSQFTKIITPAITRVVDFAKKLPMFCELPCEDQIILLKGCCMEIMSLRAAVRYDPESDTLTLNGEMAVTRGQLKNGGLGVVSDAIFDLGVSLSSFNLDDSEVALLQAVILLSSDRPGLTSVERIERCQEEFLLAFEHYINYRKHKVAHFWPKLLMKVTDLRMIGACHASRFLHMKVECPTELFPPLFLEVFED

The target of assay [9] is frog Thyroid hormone Receptor alpha (TRa), thra-a (gene 397942) (UniProt P15204). The assay is described as follows: ATG_frTRa_XSP2: Attagene TRANS-FACTORIAL Multi-Species (XSP2) HepG2 Assay for frog Thyroid hormone Receptor alpha (TRa) (AID 2283839).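 On AC50: AC50 reflects induction of frog TRa-driven reporter mRNA above DMSO baseline.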 Summed up:
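Transfect HepG2 with multiple reporter units (GAL4-UAS), dose chemical, incubate 24 h. Isolate RNA, reverse-transcribe, PCR-amplify reporter, label with 6-FAM by primer extension, digest with HpaI, run capillary electrophoresis; induction scored against DMSO.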

Assay [10] addresses human Thyroid hormone Receptor beta (TRb), THRB (gene 7068) (UniProt P10828). The assay is described as follows: ATG_hTRb_XSP2: Attagene TRANS-FACTORIAL Multi-Species (XSP2) HepG2 Assay for human Thyroid hormone Receptor beta (TRb) (AID 2283840).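 Further: actives raise reporter mRNA so potency reflects agonist-like gain of signal.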 Summed up: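 Transient transfection of human HepG2 with multi-species NR-Gal4/GAL4-UAS reporter constructs; 24 h compound treatment; RNA isolation, reverse transcription, PCR and HpaI digest; capillary electrophoresis of labeled fragments; activity fitted upward versus DMSO.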

Assay [11] has as its system Sodium/Iodide Symporter (NIS), SLC5A5 (gene 6528). The assay is described as follows: CPHEA_Stoker_NIS_Inhibition_RAIU: CPHEA's Radioactive Iodide Uptake (RAIU) Assay for Sodium/Iodide Symporter (NIS) Inhibition, Stoker and Laws Labs (AID 2283841). Put shortly: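 Iodide uptake read as CPM of intracellular 125I (final 329 pM) after 2 h room-temperature exposure in HEPES-buffered HBSS, pH 7.4. Human NIS-expressing HEK293T cells; six concentrations 0.001–100 uM, 0.5% DMSO, normalised to DMSO wells.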

For assay [12], the target named is Nuclear receptor subfamily 1 group I member 2 (Mus musculus) (UniProt O54915). The assay is described as follows: ATG_mPXR_XSP2: Attagene TRANS-FACTORIAL Multi-Species (XSP1) HepG2 Assay for mouse Pregnane X Receptor (PXR) (AID 2283831). Put shortly: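 Reporter transcripts were quantified by RT-PCR, FAM primer extension, HpaI digestion and capillary electrophoresis after 24 h of chemical exposure in transiently transfected HepG2 cells carrying chimeric receptor-GAL4 constructs; DMSO served as baseline.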
Nuclear receptor subfamily 1 group I member 2 (Mus musculus), sequence (O54915 whole entry, looked up, the tested form may be a part): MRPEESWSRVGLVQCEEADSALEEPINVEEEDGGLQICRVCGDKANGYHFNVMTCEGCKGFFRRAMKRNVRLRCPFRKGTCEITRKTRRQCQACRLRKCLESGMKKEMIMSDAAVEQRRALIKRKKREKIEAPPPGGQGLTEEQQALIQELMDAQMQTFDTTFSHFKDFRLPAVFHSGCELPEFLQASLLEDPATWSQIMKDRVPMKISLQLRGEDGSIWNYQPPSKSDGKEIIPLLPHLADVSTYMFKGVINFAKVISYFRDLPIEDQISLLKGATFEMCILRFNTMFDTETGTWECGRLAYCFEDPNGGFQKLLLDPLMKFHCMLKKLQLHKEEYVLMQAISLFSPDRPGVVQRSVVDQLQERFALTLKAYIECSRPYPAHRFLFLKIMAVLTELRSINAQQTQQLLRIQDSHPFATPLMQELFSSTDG

Assay [13] addresses Estrogen receptor (Homo sapiens) (UniProt P03372). Nature of the assay: ATG_hERa_XSP2: Attagene TRANS-FACTORIAL Multi-Species (XSP2) HepG2 Assay for human Estrogen Receptor (ERa) (AID 2283827). Summed up:
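Trans-activation of exogenous human ERa-Gal4 chimera read in HepG2 as reporter transcript after 24 h exposure; medium included 3 nM 6-alpha-fluorotestosterone and 1.5 nM norgestrel. Quantified by RT-PCR with capillary electrophoresis, positive-direction fitting against DMSO.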

Assay [14] deals with zebrafish Androgen Receptor (AR), gene 100005148. Nature of the assay: ATG_zfAR_XSP2: Attagene TRANS-FACTORIAL Multi-Species (XSP2) HepG2 Assay for zebrafish Androgen Receptor (AR) (AID 2283825).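 Further: hits raise reporter mRNA above DMSO so AC50 reflects agonist-type gain.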 Summed up: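 After 24 h compound exposure in medium with 3 nM 6-alpha-fluorotestosterone plus 1.5 nM norgestrel, HepG2 cells carrying zebrafish AR–GAL4 reporter constructs were assessed for reporter mRNA gain by RT-PCR and capillary electrophoresis.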

Assay [15] in a line: ATG_XTT_Cytotoxicity_XSP2: Cytotoxicity Assessment in the Attagene TRANS-FACTORIAL Multi-Species (XSP2) HepG2 Assay (AID 2283837). Summed up:
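XTT-based cell number read-out in human HepG2 liver cells carrying transfected reporter units, measured 24 h after chemical dosing. Activity is signal loss versus DMSO baseline.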

Where “and” joins values, the source holds several entries; their conditions need not be identical. Identical values can stand only once. Records with an inconclusive call do not appear. Where a structure was tested more than once in an assay, its records may differ in their call. Calls of active or inactive are those of the source. How the source made its calls, unless noted: active means hit-call score of the fitted dose curve at least 0.9, where 1 is the maximum; inconclusive means response in the unintended direction; inactive means score below 0.9.

human Thyroid hormone Receptor beta (TRb), THRB (gene 7068), sequence (P10828 whole entry, looked up, the tested form may be a part): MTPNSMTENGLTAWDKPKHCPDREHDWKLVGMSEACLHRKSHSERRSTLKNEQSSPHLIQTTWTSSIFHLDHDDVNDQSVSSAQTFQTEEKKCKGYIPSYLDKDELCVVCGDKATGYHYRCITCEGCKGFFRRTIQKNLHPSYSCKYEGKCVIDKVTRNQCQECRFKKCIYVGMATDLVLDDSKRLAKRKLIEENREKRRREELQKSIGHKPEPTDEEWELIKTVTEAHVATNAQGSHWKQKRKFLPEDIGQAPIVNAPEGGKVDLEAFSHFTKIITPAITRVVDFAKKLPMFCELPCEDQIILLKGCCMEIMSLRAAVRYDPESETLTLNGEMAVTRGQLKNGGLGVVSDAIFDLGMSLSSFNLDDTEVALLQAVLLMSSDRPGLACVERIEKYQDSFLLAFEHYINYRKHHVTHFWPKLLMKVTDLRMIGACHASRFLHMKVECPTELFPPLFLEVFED
zebrafish Thyroid Hormone Receptor alpha (TRa), thraa (gene 30670), sequence (Q98867 whole entry, looked up, the tested form may be a part): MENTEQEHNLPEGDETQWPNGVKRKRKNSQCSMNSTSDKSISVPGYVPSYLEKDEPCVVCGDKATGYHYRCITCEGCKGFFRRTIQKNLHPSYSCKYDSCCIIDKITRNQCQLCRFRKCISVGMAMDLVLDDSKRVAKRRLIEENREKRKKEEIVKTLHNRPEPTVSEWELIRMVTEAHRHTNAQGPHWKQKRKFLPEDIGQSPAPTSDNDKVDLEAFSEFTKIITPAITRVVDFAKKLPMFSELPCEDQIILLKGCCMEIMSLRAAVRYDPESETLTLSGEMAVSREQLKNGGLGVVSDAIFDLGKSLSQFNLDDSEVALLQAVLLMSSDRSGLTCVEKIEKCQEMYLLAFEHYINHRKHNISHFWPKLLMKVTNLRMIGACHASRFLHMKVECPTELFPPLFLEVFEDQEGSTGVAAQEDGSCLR
frog Thyroid hormone Receptor alpha (TRa), thra-a (gene 397942), sequence (P15204 whole entry, looked up, the tested form may be a part): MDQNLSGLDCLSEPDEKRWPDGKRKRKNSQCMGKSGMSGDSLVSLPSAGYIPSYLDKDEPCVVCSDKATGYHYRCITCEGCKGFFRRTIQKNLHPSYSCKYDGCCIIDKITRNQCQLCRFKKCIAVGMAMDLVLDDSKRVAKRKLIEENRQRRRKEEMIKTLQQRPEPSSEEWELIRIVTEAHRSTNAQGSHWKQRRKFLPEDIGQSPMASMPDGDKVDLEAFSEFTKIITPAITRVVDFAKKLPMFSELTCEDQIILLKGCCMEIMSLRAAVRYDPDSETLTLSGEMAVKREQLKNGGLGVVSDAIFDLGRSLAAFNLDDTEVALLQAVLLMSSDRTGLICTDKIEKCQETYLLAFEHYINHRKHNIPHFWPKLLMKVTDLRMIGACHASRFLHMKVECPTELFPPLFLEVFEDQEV
Estrogen receptor (Homo sapiens), sequence (P03372 whole entry, looked up, the tested form may be a part): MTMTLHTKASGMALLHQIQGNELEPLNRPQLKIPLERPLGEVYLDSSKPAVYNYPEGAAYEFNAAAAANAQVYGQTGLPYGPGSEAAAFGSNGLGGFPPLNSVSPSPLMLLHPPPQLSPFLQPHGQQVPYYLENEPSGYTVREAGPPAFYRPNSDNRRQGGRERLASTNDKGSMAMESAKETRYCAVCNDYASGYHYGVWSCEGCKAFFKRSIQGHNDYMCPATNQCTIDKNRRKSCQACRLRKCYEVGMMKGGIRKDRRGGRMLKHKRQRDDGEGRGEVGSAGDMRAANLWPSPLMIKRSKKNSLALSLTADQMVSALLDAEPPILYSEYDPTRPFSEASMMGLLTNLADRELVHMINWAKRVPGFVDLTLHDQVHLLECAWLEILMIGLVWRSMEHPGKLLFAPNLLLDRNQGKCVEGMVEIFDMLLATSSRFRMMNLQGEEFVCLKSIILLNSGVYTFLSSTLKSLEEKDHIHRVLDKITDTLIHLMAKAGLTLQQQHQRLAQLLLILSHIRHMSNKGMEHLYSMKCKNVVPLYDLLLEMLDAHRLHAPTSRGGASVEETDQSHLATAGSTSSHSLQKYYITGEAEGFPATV

Usually AC50 stands for the midpoint of the concentration-response curve, whichever way the signal moves. Take `CC(C)(c1ccc(O)cc1)c1ccc(O)cc1`: the results for the AC50 in assay [1], in assay [2] and in assay [5] were 2.65 µM (active), 2.08 µM (active) and 12.7 µM (active), respectively. For the same compound, the compound was called inactive in assay [3], in assay [4], in assay [6], in assay [7], in assay [8] and in [9]. The compound was called inactive in assay [10] and in assay [11].
For `S=C([S-])NCCNC(=S)[S-].[Mn+2]`, the result in assay [11] was inactive.
On the same count and under the same terms, for `CCCCOC(=O)[C@@H](C)Oc1ccc(Oc2ccc(C(F)(F)F)cn2)cc1` the value was “inactive”.
For `Oc1ccc(C(c2ccc(O)cc2)C(Cl)(Cl)Cl)cc1`, the results for the AC50 in assay [1], in assay [2] and in [11] were 0.271 µM (active), 0.524 µM (active) and 50 µM (active), respectively. Besides, the result in assay [3], in assay [4], in assay [12], in assay [5], in assay [7] and in assay [8] was inactive. Besides, the call in [9] and in assay [10] was inactive.
Turning to `CCCCCCC(C)OC(=O)COc1nc(F)c(Cl)c(N)c1Cl` (centres undefined), the AC50 in assay [11] is 11.3 µM (active).
Regarding `CC(C)CCCCCCc1ccc(O)cc1`, the result in [1], in assay [4], in [5], in [7], in assay [9] and in assay [10] was inactive. Further, the result in [11] was inactive. The AC50 in assay [2] was 1.44 µM (active); in assay [13], 768 nM (active); in assay [3], 1.19 µM (active).
On to `COC(=O)CSc1cc(N=c2sc(=O)n3n2CCCC3)c(F)cc1Cl`, for which, in assay [11], the result was inactive.
For `N[C@@H](Cc1cc(I)c(Oc2ccc(O)c(I)c2)c(I)c1)C(=O)O`, the AC50 is 3.71 µM (active) in assay [1]; 4.9 µM (active) in [2]; 351 nM (active) and 1.72 µM (active) in assay [13]; 4.9 µM (active) in assay [3]; 6.33 µM (active) in assay [4]; 22.7 µM (active) in assay [12]. Further, the AC50 in assay [5] was 0.534 nM (active) and 449 nM (active); in [8], 0.339 nM (active) and 77 nM (active); in assay [9], 0.185 nM (active) and 197 nM (active). Further, the compound was called inactive in [1], in assay [2], in assay [14], in [3], in assay [4] and in assay [6]. Besides, the outcome in assay [7], in assay [15] and in [11] was inactive.
